# Measured values published in PubChem BioAssay (Tox21).
# Inconclusive results are not listed. A call without a number means that no potency is given here. A number with no mark means an inactive call. The source made the active and inactive calls. Calls come from the whole dose curve.
# Test: p53 small molecule agonists, cell-based qHTS assay with human liver microsomes: qHTS cell viability counter screen (AID 1963579); note: nearly all actives have a fitted effect of over 45% in size
# Settings: p53RE-bla HCT-116 viability, ATP luminescence, 16 h, HLM; series mostly up to 66 µM
# Source text: National Center for Advancing Translational Sciences [NCATS]
# Division of Preclinical Innovation [DPI]
# U.S. Environmental Protection Agency [EPA]
# National Institutes of Environmental Health Sciences [NIEHS]
# National Toxicology Program [NTP]
# U.S. Food and Drug Administration [FDA]
# p53, a tumor suppressor protein, is activated following cellular insult, including DNA damage and other cellular stresses. The activation of p53 regulates cell fate by inducing DNA repair, cell cycle arrest, apoptosis, or cellular senescence. The activation of p53, therefore, is a good indicator of DNA damage and other cellular stresses. […] The activation of the reporter gene under culture conditions can be detected by fluorescence intensity. This cell line was used to screen the Tox21 10K compound library in the condition of presence of human liver microsomes and to identify agonists that activate the p53 signaling pathway after in vitro metabolic activation (Ooka et al., Archive of Toxicology 96:1975-1987, 2022).
# Tox21 Assay Protocol Summary:
# The p53RE-bla cells were dispensed at 4,000cells/3ul/well in 1536-well black-clear bottom plates. After the assay plates were incubated at 37 C, 5% CO2 incubator for 5 hours, 23 nL of compounds dissolved in DMSO, positive controls or DMSO only was transferred to the assay plate. Following compound addition, 3 uL of human liver microsomes (XenoTech, Kansas City, KS) at final concentration of 0.5 mg/mL and 1uL of B-Nicotinamide adenine dinucleotide 2'-phosphate (NADPH) at final concentration of 0.5 mg/mL were transferred to the assay plate. The plates were incubated at 37 C for 16 hours. 1 uL of LiveBLAzer detection mixture was added to each well and the plates were incubated at room temperature in the dark for 2 h. Fluorescence intensity at 460 and 530 nm emission and 405 nm excitation were measured by an Envision plate reader. For cell viability readout that measures cytotoxicity, 4 ul/well of CellTiter-Glo reagent was added into the assay plates using a Flying Reagent Dispenser. After 30 min incubation at room temperature, the luminescence intensity in the plates was measured using a ViewLux plate reader.
SMILES,Potency,"activity change, negative = cytotoxicity"
CCCCCCCCC1CO1 (stereo not given),inactive,–
OC(CCN1CCCC1)(c1ccccc1)C1CCCCC1 (stereo not given),inactive,–
C=C1CC[C@H]2O[C@]2(C)CC[C@@H]2[C@@H]1CC2(C)C,inactive,–
OCCN1CN(CCO)CN(CCO)C1,inactive,–
Cc1c(NC(C)C)c(=O)n(-c2ccccc2)n1C,inactive,–
OCC(CO)(CO)COCC(CO)(CO)CO,inactive,–
CCCCCCCCCCCCCc1ccccc1,inactive,–
C[C@@H]1[C@H](O)[C@@H](C)/C=C/C=C\C=C\C=C\C=C\C=C\C=C\[C@H](O[C@@H]2O[C@H](C)[C@@H](O)[C@H](N)[C@@H]2O)C[C@@H]2O[C@](O)(C[C@@H](O)C[C@@H](O)[C@H](O)CC[C@@H](O)C[C@@H](O)CC(=O)O[C@H]1C)C[C@H](O)[C@H]2C(=O)O (stereo in doubt),inactive,–
O=c1[nH]cccc1O,inactive,–
C[C@H](CN1CCCC1)C(=O)c1ccc(C(F)(F)F)cc1,inactive,–
CCOC(=O)CC(C)O (stereo not given),inactive,–
Cc1cccc2nccnc12,inactive,–
Cn1cccc1,inactive,–
Cc1c(C)c([N+](=O)[O-])c(C(C)(C)C)c([N+](=O)[O-])c1C,inactive,–
O=C(O)c1cc(Cl)cc(Cl)c1O,inactive,–
CC(C)Cc1ccc(C(C)C(=O)OCc2ccccn2)cc1 (stereo not given),inactive,–
CCCCCCCCCCCCCCC1CO1 (stereo not given),inactive,–
CN1CCN(Cc2cc(-c3ccc4[nH]c(=O)oc4c3)co2)[C@@H](c2ccc(F)cc2)C1,inactive,–
CC1(C)S[C@@H]2[C@H](N=CN3CCCCCC3)C(=O)N2[C@H]1C(=O)O,inactive,–
CC(C)(C)C(=O)C(=O)O,inactive,–

SMILES,Potency,"activity change, negative = cytotoxicity"
NCC(=O)O,–,-11.7% [at 13.5 µM]
Clc1cc(Cl)cc(Cl)c1,inactive,–
CCNC(=O)C1CC(C)CCC1C(C)C (stereo not given),inactive,–
CCC(=O)O[C@]1(C(=O)CCl)[C@@H](C)C[C@H]2[C@@H]3CCC4=CC(=O)C=C[C@]4(C)[C@@]3(F)[C@@H](O)C[C@@]21C,inactive,–
CCCN1C[C@H](CSC)C[C@@H]2c3cccc4[nH]cc(c34)C[C@H]21,inactive,–
O=C(O)CCNC(=O)c1ccc(N=Nc2ccc(O)c(C(=O)O)c2)cc1,inactive,–
C[Si]1(C)O[Si](C)(C)O[Si](C)(C)O1,inactive,–
Cc1ccc2nc(N)[nH]c(=O)c2c1Sc1ccncc1,inactive,–
COC(=O)CCCC(=O)O,inactive,–
CC(=O)CC(=O)Nc1ccc(C)cc1C,inactive,–
O=C(CCc1ccc(O)cc1)c1c(O)cc(O)cc1O,inactive,–
COc1ccc2c(c1)C(=O)N(CCc1ccc(S(=O)(=O)NC(=O)NC3CCCCC3)cc1)C(=O)C2(C)C,inactive,–
O=c1cccccc1O,inactive,–
COCCOC(=O)C1=C(C)NC(C)=C(C(=O)OC(C)C)C1c1cccc([N+](=O)[O-])c1 (stereo not given),inactive,–
CN1C(=O)c2ccc([N+](=O)[O-])cc2C1=O,inactive,–
O=C(O)c1cc(-c2ccc(F)cc2F)ccc1O,inactive,–
O=Cc1ccc(F)c(Br)c1,inactive,–
CCO[Si](CC)(OCC)OCC,inactive,–
Nc1c(CC(=O)O)cccc1C(=O)c1ccc(Br)cc1,inactive,–
NC(=O)NC(=O)Cc1ccccc1,inactive,–
